Assay outcomes: PubChem BioAssay, National Center for Advancing Translational Sciences (NCATS)
The entries come from a sample that favours hits as a whole.
LmPK inh – qHTS Assay for Inhibitors of Leishmania Mexicana Pyruvate Kinase (LmPK); Q27686; purified LmPK, Kinase-Glo ATP luminescence, 1 h; Potency, µM (highest dose often 57.5 µM), hits mostly inhibitors; hit rate 0.37% among 290,000; AID 1721, 2009
Target sequence (Q27686 whole entry, looked up): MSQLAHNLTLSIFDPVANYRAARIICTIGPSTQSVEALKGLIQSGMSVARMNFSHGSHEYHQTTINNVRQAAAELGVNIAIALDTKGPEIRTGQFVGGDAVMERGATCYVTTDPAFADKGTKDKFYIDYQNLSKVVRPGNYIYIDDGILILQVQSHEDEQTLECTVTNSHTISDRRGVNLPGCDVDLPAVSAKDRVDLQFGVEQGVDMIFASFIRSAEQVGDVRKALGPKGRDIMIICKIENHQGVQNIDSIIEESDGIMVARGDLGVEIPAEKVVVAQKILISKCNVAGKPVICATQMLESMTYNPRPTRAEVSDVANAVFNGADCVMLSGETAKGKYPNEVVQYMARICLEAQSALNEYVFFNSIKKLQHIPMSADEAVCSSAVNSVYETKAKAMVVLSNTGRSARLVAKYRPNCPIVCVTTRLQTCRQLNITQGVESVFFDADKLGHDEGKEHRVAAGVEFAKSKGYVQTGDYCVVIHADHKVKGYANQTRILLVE
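Purified LmPK (0.1 nM) converted ADP (0.1 mM) to ATP with PEP (0.5 mM) in imidazole buffer pH 7.2 with KCl and MgCl2, 1 h at room temperature. ATP was read by Kinase-Glo luminescence; data normalized to uninhibited and no-enzyme controls.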
RE007 growth inh – qHTS Assay for Inhibitors of the HIV-1 protein Vpr | S. pombe RE007 Vpr strain, BacTiter-Glo ATP luminescence, 24 h | Potency, µM (doses to about 92.2 µM), usual class: inhibitors | hit rate 0.21% among 360,000; active = well fitted falling curve with a large enough effect; inconclusive = small, poorly fitted or top-dose-only effect; inactive = no such curve, though single readings can be large or run the other way; also: nearly all actives have a fitted effect of over 50% in size
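Fission yeast strain RE007, carrying one chromosomally integrated HIV-1 vpr copy, was seeded at OD 0.01 in PMG+AL medium with 23 nL pinned compound. After 24 h at 30 °C and 99% humidity, viability was read by BacTiter-Glo luminescence.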
FBPA Giardia inh – qHTS Assay for Inhibitors of Fructose-1,6-bisphosphate Aldolase from Giardia Lamblia | purified Giardia FBPA | Potency, µM (top dose mostly 59.6 µM), actives largely listed as inhibitors | hit rate 0.71% among 290,000 | AID 2451, 2010; also: nearly all actives have a fitted effect of over 55% in size
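Giardia FBPA (40 nM reagent) was preincubated 10 min at RT with compound (up to 57.5 uM final), then substrate plus GAPDH/TPI/NAD/arsenate coupling system with diaphorase/resazurin was added; resorufin fluorescence (525/598 nm) was read after 20 min.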
Shiga toxin inh – A qHTS for Small Molecule Inhibitors of Shiga Toxin; hit rate 9.2% among 290,000; Vero cells, Shiga toxin protein synthesis inhibition reporter; inhibition, % at 38.7 µM; in the data active = inhibition mostly above about 28%, no sharp cut-off; inactive = mostly below about 43%
TbPYK inhibitor – qHTS of Trypanosoma Brucei Inhibitors; hit rate 0.12% among 410,000; Potency, µM (titrated, usually from 76.8 µM), hits mostly inhibitors; TbPYK enzyme, Kinase-Glo Plus ATP luminescence, 45 min; AID 624173, 2012; also: nearly all actives have a fitted effect of over 50% in size
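Assay buffer: 50 mM TEA pH 7.2, 100 mM KCl, 10 mM MgCl2, 0.05% BSA, 0.01% Tween-20. Pyruvate kinase from T. brucei plus substrate met compound, then ADP (130 uM final). Luminescence was read post 45 min RT.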
Cycloheximide cs – Cycloheximide Counterscreen for Small Molecule Inhibitors of Shiga Toxin; cell reporter, cycloheximide protein synthesis inhibition counterscreen; max response, %; hit rate 12% among 300,000; in the data active = max response mostly above about 13%, no sharp cut-off; inactive = mostly below about 14%; also: read at 38.3 µM for the half of the compounds with a filed dose
Of the large screens only hits and unclear results are named; the others gave an inactive call. Unless noted, calls follow the shape of the dose curve; as a rule, active = well fitted curve in the direction sought with a large enough effect; inconclusive = small, poorly fitted or top-dose-only effect, or another doubt; inactive = no such curve, though single readings can be large; an effect the other way counts as inactive or inconclusive.

Cc1nn2cc(-c3cccc(Cl)c3)cnc2c1Cl	Shiga toxin inh 124, Cycloheximide cs 33
O=C(c1ccco1)N1CCC2(CCN(Cc3ccccc3)CC2)CC1	none (no result: LmPK inh, RE007 growth inh, Shiga toxin inh, Cycloheximide cs)
CCCCn1nnc(NC(=O)c2ccc(-c3ccccc3[N+](=O)[O-])o2)n1	Shiga toxin inh 49, Cycloheximide cs 27
O=C(CSc1ccccc1)Nc1nnc(COc2ccc(Cl)cc2)s1	Shiga toxin inh 61.2, TbPYK inhibitor inconclusive, Cycloheximide cs 64.5
CCCCc1n[nH]c2c1/C(=N/O)CC(c1ccccc1)C2 (stereo unspecified)	Cycloheximide cs 27
Cc1ccc(CNC(=O)CSc2ncccn2)cc1	Shiga toxin inh 43.5, Cycloheximide cs 24.5
CCOC(=O)/C(C#N)=C\c1ccc(N2CCN(C)CC2)cc1	Cycloheximide cs 26
O=C(OCC(F)(F)F)[C@H](O)[C@@H](O)C(=O)OCC(F)(F)F	none (no result: LmPK inh, RE007 growth inh, Shiga toxin inh, TbPYK inhibitor, Cycloheximide cs)
COc1ccc2nc(N3CCCC(C(=O)NCCCN4C(C)CCCC4C)C3)sc2c1 (stereo unspecified)	Cycloheximide cs 20
CCc1ccc(OCC(=O)N/N=C(\C)c2ccc(O)cc2O)cc1	none
CCc1cccc(NC(=O)CSc2nc3ccsc3c(=O)n2CC)c1	none (no result: LmPK inh, RE007 growth inh, FBPA Giardia inh, Shiga toxin inh, Cycloheximide cs)
Cc1nc2ncnn2c(C)c1CCC(=O)N1CCN(c2ccccc2)CC1	none (no result: LmPK inh, RE007 growth inh, FBPA Giardia inh, Shiga toxin inh, Cycloheximide cs)
O=C(Nc1ccsc1C(=O)O)c1cccc(Oc2ccccc2)c1	Cycloheximide cs 14
CCC(=O)n1nc(-c2ccco2)nc1N	none
Cc1c(C(=O)N/N=C/c2ccoc2)cccc1[N+](=O)[O-]	none
CCOC(=O)c1c(C)[nH]c2ccc3c(c12)CN1CCc2cc(OC)ccc2[C@@H]1O3	none (no result: LmPK inh, RE007 growth inh, Shiga toxin inh, TbPYK inhibitor, Cycloheximide cs)
CC(=O)NC(c1ccc(F)c(F)c1)c1nc(-c2ccc(C)c(C)c2)cs1 (stereo unspecified)	none (no result: LmPK inh, FBPA Giardia inh, Shiga toxin inh, Cycloheximide cs)
Cc1cccc(Nc2nc(-c3ccc(O)c(O)c3)cs2)n1	LmPK inh inconclusive, Shiga toxin inh 85, Cycloheximide cs 42
Cc1ccc(C)c(Nc2nc3ccccc3[nH]2)c1	none (no result: LmPK inh, FBPA Giardia inh, Shiga toxin inh, Cycloheximide cs)
COc1ccc2c(c1)O[C@@H](c1cccc(C(F)(F)F)c1)[C@H](OC(=O)NS(=O)(=O)c1ccc(C)cc1)C2=O	none (no result: LmPK inh, RE007 growth inh, Shiga toxin inh, TbPYK inhibitor, Cycloheximide cs)
O=C1CCC=C1C(O)CCc1ccccc1 (stereo unspecified)	none (no result: LmPK inh, RE007 growth inh, Shiga toxin inh, TbPYK inhibitor, Cycloheximide cs)
CSc1nnc(N2C(=O)C(O)=C(C(=O)c3ccco3)C2c2cccc(Cl)c2)s1 (stereo unspecified)	Cycloheximide cs 34.3 (no result: FBPA Giardia inh)
Cc1ccc(C(=O)N/N=C\c2cccs2)cn1	Shiga toxin inh 82, Cycloheximide cs 25
S=C(NCCc1ccc(Cl)cc1)Nc1ccc(Cl)cc1Cl	RE007 growth inh inconclusive, Cycloheximide cs 13
COc1cccc(N=CC2=C(O)CC(C)(C)CC2=O)c1	RE007 growth inh inconclusive, Cycloheximide cs 13
Cc1ccc(C)c(NC(=O)CN2C(=O)CSc3nc(C)cc(C)c32)c1	none (no result: LmPK inh, RE007 growth inh, FBPA Giardia inh, Shiga toxin inh, Cycloheximide cs)
CC(C)(C)c1cc(C(=O)Nc2ccccc2)ccn1	Cycloheximide cs 25
COc1ccc(NC(=O)c2sc3nc(C)c(C(=O)Nc4ccc(C)cc4C)c(-c4cccs4)c3c2N)cc1	none (no result: LmPK inh, RE007 growth inh, FBPA Giardia inh, Shiga toxin inh, Cycloheximide cs)
O=C(c1cccs1)n1nc(-c2ccco2)nc1SCc1ccccc1	Shiga toxin inh 41.0, Cycloheximide cs 25.8
O=C(N/N=C/c1c[nH]c2ccccc12)c1sc2ccccc2c1Cl	Shiga toxin inh 19, Cycloheximide cs 25
CCOC(=O)N1CCC(=NNC(=O)c2ccc(O)cc2)CC1	none
